MenB inh: Mtb MenB enzyme inhibition. P9WNP5. MenB enzyme assay, absorbance read-out. inhibition, % (test concentration not listed). hit rate 0.43% among 100,000; in the data active = inhibition above about 21%, passing the limit was not always enough
AID504770: growth inhibitors of E. coli YBA685 in a screen for V. cholerae RctB (chromosome II replication) inhibitors | hit rate 0.27% among 130,000 | AID 504770 | E. coli YBA685 rctB-dependent plasmid, OD600 growth, 3 h; active compounds read low | z-score (test concentration not listed); in the data active = z-score below about -2, passing the limit was not always enough
Polio RdRp inh: poliovirus RNA polymerase inhibition; % elongation, % (compound at 16.7 µg/mL); poliovirus polymerase elongation, fluorescence polarization; active compounds read low; P03300; AID 588519; hit rate 0.66% among 150,000; in the data active = % elongation below about 90%
Target sequence (P03300 1749-2209 limits assumed): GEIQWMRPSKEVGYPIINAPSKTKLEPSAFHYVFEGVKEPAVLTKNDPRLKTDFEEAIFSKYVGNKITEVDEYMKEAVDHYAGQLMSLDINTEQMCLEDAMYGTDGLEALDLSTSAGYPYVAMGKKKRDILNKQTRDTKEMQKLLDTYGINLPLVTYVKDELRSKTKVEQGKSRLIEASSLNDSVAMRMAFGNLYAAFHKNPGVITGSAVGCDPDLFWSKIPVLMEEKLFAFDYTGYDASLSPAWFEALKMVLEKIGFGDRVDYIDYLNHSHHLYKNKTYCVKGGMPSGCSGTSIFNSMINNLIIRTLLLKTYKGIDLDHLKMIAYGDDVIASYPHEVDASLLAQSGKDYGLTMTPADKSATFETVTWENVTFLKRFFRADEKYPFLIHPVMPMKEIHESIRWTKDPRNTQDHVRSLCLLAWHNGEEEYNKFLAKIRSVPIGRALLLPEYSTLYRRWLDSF
MbtI inh: blocks the Mycobacterium tuberculosis siderophore enzyme MbtI; P9WFX0; purified MbtI enzyme, fluorescence intensity read-out; inhibition, % (no concentration beside the values); hit rate 0.89% among 100,000; in the data active = inhibition mostly above about 56%, no sharp cut-off; inactive = mostly below about 77%
Numbers stand for hits; - = inactive; . = no result shown. The list is not random: actives were taken first. Their share in the collection is about 1.4%.

SMILES	MenB inh	AID504770	Polio RdRp inh	MbtI inh
FC(F)(F)CN(Cn1nc(-c2ccco2)oc1=S)Cn1nc(-c2ccco2)oc1=S	-	-	76	-
Cc1ccc(C(c2c(O)[nH]c(=S)[nH]c2=O)N2CCC(C)CC2)cc1 (stereo not drawn)	-	-	-	66
COc1ccc(C(=O)n2ncc(C#N)c2N)cc1	-	-	-	-
CC(C)C1OCC2Cc3ccccc3C2O1 (stereo not drawn)	-	-	-	-
Cc1cc(C)c(C#N)c(=S)[nH]1	-	-	-	90
CCn1cc(C(=O)O)c(=O)c2cc(F)c(N3CCN(C)CC3)cc21	-	-6.95	-	-
CCO/C=C1\C(=O)N(c2ccccc2)C(=O)c2ccccc21	.	-	80	-
Cc1cc(COC(=O)c2cc(S(=O)(=O)NC3CC3)ccc2Br)no1	-	-	-	-
O=c1c2c([nH]c3ccccc13)CCCCC2	34.8	-	-	-
Fc1c(F)c(Oc2ccccc2)c(F)c(F)c1Oc1ccccc1	26.6	-	-	-
CCOc1cc(S(=O)(=O)NCCc2ccc(OC)c(OC)c2)c(OCC)cc1-n1cnnn1	44.3	-	-	-
CCOC(=O)CSc1nnc(Nc2ccccc2C)s1	-	-	-	-
O=C(O)CCSC1CC(=O)N(c2ccc(F)cc2)C1=O (stereo not drawn)	-	-	-	-
CCS(=O)(=O)c1ccc2oc(Nc3ccc(C(C)C)cc3)nc2c1	-	-	70	-
CCOc1ncccc1C(=O)N1CCSC1=NCc1ccccc1	-	-	.	-
O=C(Cn1cnc2c(oc3ccccc32)c1=O)Oc1ccccc1Cl	-	-	60.0	-
S=c1[nH]cc2ccccn12	-	-	-	-
CCCn1c(SCC(=O)c2ccc3c(c2)OCCO3)nnc1-c1ccco1	-	-3.8	-	-
Cc1ccc2nc3sc(C(=O)O)c(N)c3cc2c1	-	-	-	-
Cc1ccc(S(=O)(=O)NC(=O)c2ccc(Cl)nc2Cl)cc1	.	-	62.0	-
Cc1ccc(S(=O)(=O)NC(=O)Nc2cccc(C(F)(F)F)c2)cc1	-	-	-	.
O=C(NC1CC1)C1CCN(C(=O)NCc2ccccc2)CC1	-	-	-	-
O=C1C(c2cc(Cl)cc(Cl)c2)=C(O)c2ccccc21	-	-	-	88.7
CCOc1ccc(/C=C/C(=O)Nc2cc3c(cc2N2CCCCC2)n(C)c(=O)c(=O)n3C)cc1	-	-	-	-
COc1ccc(Cc2nc(S(=O)(=O)c3ccc(C)cc3)c(N3CCC(C)CC3)o2)cc1	-	-	-	-
SMILES	MenB inh	AID504770	Polio RdRp inh	MbtI inh
N#CC1=C(N)SC(N)=C(C#N)C1c1ccc(O)cc1	-	-	-	83.3
COc1ccc(S(=O)(=O)N2CCC(NC(=O)c3ccccc3)CC2)cc1	33	-	-	-
COc1ccc(C(c2ccc3cccnc3c2O)N2CCOCC2)cc1 (stereo not drawn)	-	-	-	98
c1cc(CNc2ccc(N3CCCC3)cc2)ccn1	-	-	-	99.7
O=C(Nc1cccc(F)c1)[C@H](Cc1ccccc1)N1Cc2ccccc2C1=O	-	-	-	-
Cn1cnc2c(=O)oc3ccc(S(=O)(=O)N4CCN(c5ccccc5)CC4)cc3c21	.	.	-	.
Cc1ccc(S(=O)(=O)NC(CO)C(=O)O)cc1 (stereo not drawn)	31	-	-	-
O=C(/C=C/c1ccc2ccccc2n1)NCC(F)(F)F	-	-	-	-
Cc1nc2nc(NC(=O)c3ccccc3)[nH]n2c(=O)c1Cc1ccccc1	-	-	-	-
CCc1ccc(N2C(=O)CC(Sc3ccccn3)C2=O)cc1 (stereo not drawn)	-	-	-	69.4
CCC(C)c1ccccc1N=Cc1cccs1 (stereo not drawn)	.	-	-	-
Cc1nc2c3ccccc3nc(NNC(=O)CCC(=O)N3CCN(c4ccccc4F)CC3)n2n1	.	.	-	.
O=C(O)/C=C/C(=O)c1ccc(F)cc1	.	-	43	74
N#CC1(C#N)C2C=CC(C2)C1(C#N)C#N	-	-5.9	-	-
Cn1c(CSc2cc(C(F)(F)F)nc3ccccc23)n[nH]c1=S	-	-	-	65
CCOC(=O)C1=C(C)NC(=S)NC1c1ccc(-c2ccccc2Cl)o1 (stereo not drawn)	60	-	-	-
NC(=O)N/N=C/c1cn(-c2ccccc2)nc1-c1ccccc1	-	-	-	-
CCN1CCCC1CNCc1cccc(OC)c1OC (stereo not drawn)	38	-	-	-
O=C1CSc2nnc(C3COc4ccccc4O3)n2N1 (stereo not drawn)	-	-	-	85
O=C(NC1CCc2ccccc21)c1n[nH]c(=O)c2ccccc12 (stereo not drawn)	-	-	-	-
Cc1nc2c3ccccc3nc(NNC(=O)CCC(=O)N3CCN(c4cccc(Cl)c4)CC3)n2n1	.	.	-	.
CC(NS(=O)(=O)c1cccc(Cl)c1)C(=O)N(C)C1CCN(C)CC1 (stereo not drawn)	-	-5.3	-	-
O=C(NCCSc1ccccc1)c1cc2ccccc2o1	-	-	-	-
Cc1cc(=O)[nH]c2[nH]n(-c3ccccc3)c(=O)c12	-	-	-	.
COc1ccc(-c2nn(C)c3sc(C(=O)NCCN(C)C)cc23)cc1OC	.	.	60.0	.
SMILES	MenB inh	AID504770	Polio RdRp inh	MbtI inh
Cc1ccccc1Nc1cc2ccccc2c(=O)[nH]1	.	-4	.	-
COc1ccc2nc3oc(C(=O)NCCC4=CCCCC4)cc3cc2c1	-	-5.2	-	-
C=CCN1C(=O)/C(=C\c2ccc(O)c(OC)c2)C(=O)NC1=S	-	-	-	-
O=C(Nc1nccs1)C1CCN(S(=O)(=O)c2ccccc2)CC1	-	-2.3	-	-
CCOc1ccc(NC(=S)NCCCn2ccnc2)cc1	-	-	-	-
CN(C(=O)CSCc1ccco1)c1ccccc1	.	-	-	-
NNC(=O)c1cccc(S(=O)(=O)Nc2ccccc2Cl)c1	-	-	-	-
COc1ccc2c(c1)c(C(=O)CSc1nnc3c(n1)CCCC3)c(C)n2C	-	-	-	-
Clc1cc2c(c3ncccc13)OCN(C1CCCC1)C2	.	-	.	.
FC(F)(F)c1cccc(-n2nnnc2-c2ccccc2)c1	-	-	-	-
CC(C)Nc1nc(NC(N)=O)nc(NC(C)C)n1	62.0	-	-	-
Cc1ccc(S(=O)(=O)N(C)c2nc3ccccc3nc2SCC#N)cc1	-	-	-	98
O=S1(=O)C=C(SCCN2CCOCC2)c2ccccc21	-	-3.4	-	-
Cc1nc2cc(C(=O)OCC(N)=O)ccc2n1-c1ccccc1	-	-	-	-
NC(=S)N/N=C1/C(=O)c2cccc3cccc1c23	-	-	-	75.6
CCCCCc1ccc(C(=O)CCN(C)C)cc1	-	-	-	73
O=C1CCCCCN1Sc1ccccc1	-	-	-	69.6
C=CCn1c(CSc2ccc(C)cc2)n[nH]c1=S	-	-	-	74
O=C1Nc2ccccc2C(=O)C1(O)O	43.3	-	-	-
Cc1n[nH]c(C)c1SCC(=O)O	-	-	-	-
O=C1C=CC(=O)C(Nc2ccccc2)=C1	.	-	-	98.7
COc1ccc(S(=O)(=O)N2CCC(NC(=O)NC3CCCC3)CC2)cc1	-	-	-	-
O=C(N/N=C/c1ccc(O)cc1)Nc1cccc2nsnc12	37	-	-	-
